DT40 TDP1 no CPT – qHTS for Inhibitors of human tyrosyl-DNA phosphodiesterase 1 (TDP1): qHTS in cells in absence of CPT | DT40 Tdp1-/- hTDP1 cells, no CPT, ATP luminescence, 48 h | Potency, µM (titrated, usually from 46.2 µM), for inactives: at the top dose activity change, negative = growth inhibition, most hits filed as inhibitors | hit rate 15% among 420,000; also: potency is read from the fitted curve at half-maximal effect; nearly all actives have a fitted effect of over 55% in size
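Seeded 400 DT40-hTDP1 cells/well (vehicle DMSO, no 20 nM CPT); pinned compounds; ≥48 hr at 37 °C; CellTiter-Glo luminescence as viability measure.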
IL-1B inflam inh – blocks inflammasome-driven IL-1 beta release. THP-1 LPS/ATP IL-1B secretion, AlphaLISA, 16 h; hits give low values. activity change, % at 57.5 µM. hit rate 4.7% among 360,000. AID 743279; in the data active = activity change below about -50%; inconclusive = mostly about -30% to -49%
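THP-1 cells pretreated 1 hr with compounds (up to 57.5 uM final), then stimulated with LPS (250 ng/mL final) plus ATP (1.25 mM final); secreted IL-1B measured by AlphaLISA after 16 hr, decreased signal indicating inhibition.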
DT40 TDP1 CPT – growth inhibition of DT40 Tdp1-/-;hTDP1 cells with camptothecin (screen for TDP1 inhibitors). chicken DT40 Tdp1-/-;hTDP1 cells + 20 nM CPT, ATP luminescence, 48 h. Potency, µM (highest dose often 46.2 µM), without a hit: at the top dose activity change, negative = growth inhibition, most hits filed as inhibitors. hit rate 12% among 420,000. AID 686979; also: potency is read from the fitted curve at half-maximal effect; nearly all actives have a fitted effect of over 55% in size
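Chicken DT40 Tdp1-/- cells complemented with human TDP1, 400 cells/well, exposed to compounds plus 20 nM camptothecin for at least 48 h at 37 C; viability read as ATP content by CellTiter-Glo luminescence.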
HT1080NT lethal – kills 2HG-producing HT-1080-NT fibrosarcoma cells; HT-1080-NT fibrosarcoma viability, CellTiter-Glo ATP luminescence, 48 h; Potency, µM (doses to about 46.1 µM), for inactives: at the top dose activity, negative = less viability, hits mostly cytotoxic; hit rate 1.6% among 360,000; AID 686970;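 also: NT is the 2HG producing partner of a matched IDH1 knockdown line; potency is read from the fitted curve at half-maximal effect; 0% = DMSO-treated cells and -100% = media-only wells without cells; nearly all actives have a fitted effect of over 55% in size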
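Fibrosarcoma NT cells, 750 per well in 5% FBS RPMI, were exposed to compound for 48 hours. Viability: CellTiter-Glo luminescence.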
HT1080 IDH1KD tx – HT-1080 IDH1 knockdown cell toxicity (counter line); HT-1080 IDH1 knockdown viability, ATP luminescence, 48 h; Potency, µM (highest dose often 46.1 µM), for inactives: at the highest dose activity, negative = toxicity, hits mostly cytotoxic; hit rate 2% among 360,000; AID 686971;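 also: potency is read from the fitted curve at half-maximal effect; 0% = DMSO wells and -100% = cell-free medium wells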
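Cytotoxicity counter-line: IDH1KD HT-1080, 48 h, CellTiter-Glo. Curves classed by r2, magnitude and activity.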
Starred values were filed as active, the others as inactive; i = inactive; ? = inconclusive; / = no result given; [ ] = another dose, or the depositor's remark. This is a sample that favours compounds with a hit; in the whole collection about 19% have one here. Unless noted, calls follow the shape of the dose curve; as a rule, active = well fitted curve in the direction sought with a large enough effect; inconclusive = small, poorly fitted or top-dose-only effect, or another doubt; inactive = no such curve, though single readings can be large; an effect the other way counts as inactive or inconclusive. Unless noted, % is scaled to controls: 0 for no effect and ±100 for the full control effect.

SMILES | DT40 TDP1 no CPT | IL-1B inflam inh | DT40 TDP1 CPT | HT1080NT lethal | HT1080 IDH1KD tx
COc1ncc2ncc(=O)n(Cc3ccc(F)cc3)c2n1 | -24% | / | -3% | / | /
CC(=O)Nc1ccc(Nc2ccc([N+](=O)[O-])cn2)cc1 | 9.2µM* | 14 | ? | 8% | -13%
O=C(CCc1c[nH]c2ccccc12)N/N=C/c1ccc2c(c1)OCO2 | 23µM* | -24 | -13% | -10% | -24%
OC[C@@H]1CN(Cc2cccc(C(F)(F)F)c2)C[C@H](n2cnc3c(NCc4ccc(F)cc4)ncnc32)O1 | 9.2µM* | -25 | 18µM* | ? | 21µM*
OC(c1cccnc1)c1ccc2c(c1)CN(Cc1cccc3c1OCO3)CCO2 (configuration not stated) | -19% | / | 0%[9.04 µM] | / | /
O=S1(=O)CC(N2CC=CC2)CN1Cc1cn(Cc2ccc(Cl)cc2)nn1 (configuration not stated) | -20% | -17 | -5% | 4% | 5%
Cc1[nH]c(=O)[nH]c(=O)c1S(=O)(=O)Nc1cccc([N+](=O)[O-])c1C | 0% | 4 | 13% | 0% | 7%
CCOc1ncccc1C(=O)Nc1cc(S(=O)(=O)N2CCCCC2)ccc1Cl | -25% | -5 | -21% | -3% | -6%
CCCn1c(SCC(=O)NCc2ccc(OC)cc2)n[nH]c1=O | -4% | 23 | 4% | 14% | 11%
Nc1nc2[nH]cc(CCc3ccc(C(=O)N[C@@H](CCC(=O)O)C(=O)O)cc3)c2c(=O)[nH]1 | 0.03µM* | / | 0.047µM* | / | /
Cc1nnc(NC(=O)c2c(-c3ccccc3Cl)noc2C)s1 | -29% | 42 | -1% | -15% | -2%
CCC1CCCCN1C(=O)c1cc(COc2ccc(-n3cncn3)cc2)on1 (configuration not stated) | 16µM* | i | 18µM* | ? | -3%
COc1cc(Cl)c(C)cc1NC(=O)C1CCCN(c2ncnc3onc(-c4ccc(F)cc4)c23)C1 (configuration not stated) | 8.2µM* | / | 15µM* | / | /
Cc1nn(CC(=O)Nc2sc3c(c2C#N)CCC(C(C)(C)C)C3)c(C)c1[N+](=O)[O-] (configuration not stated) | 18µM* | -3 | 26µM* | 15% | 24%
O=C(Nc1ccc(Cl)c(Cl)c1)Nc1nnc(CSc2ccccc2)s1 | 5.2µM* | ? | 2.6µM* | -4% | -1%
Cc1ccc(NC(=O)c2nc[nH]c2C(=O)NCCCCNC(=O)c2[nH]cnc2C(=O)Nc2ccc(C)cc2)cc1 | 8.2µM* | -4 | ? | ? | 23%
COc1cccc(-c2ccc3c(c2)C2CC3CCN2C(=O)c2ccc(-c3ccccc3)cc2)c1 (configuration not stated) | 18µM* | -1 | ? | -10% | -15%
CN(Cc1ccccc1)C(=O)Cn1c(=O)c2cccn2c2ccc(F)cc21 | 6.5µM* | / | 23µM* | / | /
COc1ccc(S(=O)(=O)N2CCN(CC(=O)Nc3sccc3C(N)=O)CC2)cc1OC | 23µM* | 31 | ? | -5% | 0%
N#Cc1ccc(NC(=O)c2ccc3c(c2)nnn3C2CCCC2)cc1 | -10% | / | -16% | / | /
Cc1c(C)[n+](=O)c(C)c(C)n1[O-] | -7% | 16 | -3% | 4% | -1%
COc1ccc(NC(=O)c2ccc(S(=O)(=O)N3CCOCC3)o2)cc1 | -3% | 0 | -4% | 5% | 1%
CCOc1ccc(S(=O)(=O)n2nc(C)cc2C)c2ccccc12 | ? | 20 | 23µM* | 7% | 4%
O=c1[nH]c2ccccc2cc1-c1nnn(-c2ccccc2)n1 | ? | 21 | 16µM* | 17% | 9%
CCOC(=O)Nc1oc2ccccc2c(=O)c1C | -5% | 19 | 0% | 12% | 7%
SMILES | DT40 TDP1 no CPT | IL-1B inflam inh | DT40 TDP1 CPT | HT1080NT lethal | HT1080 IDH1KD tx
Nc1cc(=O)[nH]c(=O)n1CCc1ccccc1 | 20% | 27 | -4% | 0% | 0%
Cc1cc(O)cc(O)c1/C=N/NC(=O)c1ccc2c(c1)OCCO2 | 6.5µM* | 117 | 5.8µM* | ? | 13µM*
Cc1cccc(NC(=O)CNC(=O)CSc2nc(N)cc(N)n2)c1C | -17% | 23 | -8% | 16% | 7%
COc1cc2cc(CNc3ccccc3)c(=O)n(CC(=O)Nc3ccccc3)c2cc1OC | 18µM* | / | ? | / | /
CC(=O)Nc1ccc(NC(=O)[C@H](C)NC(=O)c2ccco2)cc1 | 7% | 23 | 10% | 8% | 11%
CCN(CC)CCNc1oc(-c2ccccc2)nc1S(=O)(=O)c1ccccc1 | ? | -24 | ? | -12% | 3%
Cn1c(-c2ccc3c(c2)OCO3)cnc1NCc1ccccc1 | ? | -10 | 21µM* | ? | ?
CN(C1CCCCC1)S(=O)(=O)c1ccc(F)c(C(=O)Nc2ccc(C(F)(F)F)cc2)c1 | 21µM* | / | 23µM* | / | /
Cc1cccc2nc(-c3ccco3)c(Nc3ccc4c(c3)OCCO4)n12 | ? | -12 | ? | 26% | -4%
CCOC(=O)N1CCN(C(=O)c2ccc(CSc3ccc(Cl)cc3)cc2)CC1 | 7.3µM* | -80* | ? | -25% | ?
O=C(/C=C/[C@H]1O[C@@H](n2ccc(=O)[nH]c2=O)[C@H](O)[C@@H]1O)NCc1cccnc1 | 24% | 45 | 7% | 18% | 26%
N=c1c(C(=O)NCC2CCCO2)cc2c(=O)n3ccccc3nc2n1Cc1ccccc1Cl (configuration not stated) | 1.3µM* | 17 | 1.5µM* | -9% | 2%
Cc1c(C(=O)NC(C)C)c(-c2ccccc2)nn1-c1ccccc1 | -20% | -3 | -5% | 8% | 1%
CCN(CC)C(=O)c1ccc(S(=O)(=O)N2CCC(c3nc4ccccc4s3)CC2)cc1 | 10µM* | ? | 7.3µM* | ? | -16%[9.24 µM]
Cn1c(=O)c2c(nc(CN3CCN(c4ccccc4F)CC3)n2CCCc2ccccc2)n(C)c1=O | 21µM* | -3 | 16µM* | 7% | 6%
Cc1oc2ncn(CC(C)C)c(=O)c2c1C(=O)N(CCN(C)C)Cc1ccccc1 | -9% | / | -22% | / | /
CCN1N=C(c2ccccc2)Cn2c1nc1ccccc12 | 16µM* | 1 | ? | -9% | -12%
Cc1nc2cc(C(=O)N3CCc4ccccc43)ccc2n1-c1ccc(F)c(F)c1 | ? | -12 | -21% | -3% | 0%
O=S(=O)(Nc1cccc(-c2ccc(N3CCCCC3)nn2)c1)c1cccc(F)c1 | -29% | / | -24% | / | /
COCCCNC(=O)C[C@@H]1C[C@@]2(C(=O)OC)CC(C)(C)CC=C2N(Cc2ccc3c(c2)OCO3)C1=O | ? | -18 | 13% | -1% | -2%
CCCCc1ccc(NC(=O)CSc2nc(=O)n(CCN(C)C)c3c2CCC3)cc1 | ? | -72* | ? | 21µM* | 15µM*
CC(C)(C)N1C(=O)c2ccccc2NC(=O)C1C(=O)NCc1ccco1 (configuration not stated) | 3% | 42 | 1% | 29% | 13%
